FBPA coupling cs: qHTS Assay for Inhibitors of Fructose-1,6-bisphosphate Aldolase from Giardia Lamblia: Coupling assay counterscreen. coupling enzyme system counterscreen, AmpLite Red fluorescence. AID 2472, 2010. activity change, negative = inhibition, % at 58.2 µM, hits read low. 0.67% of 290,000 active; in the data active means activity change below about -30%
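Counterscreen of the coupled detection system alone, without aldolase: glyceraldehyde-3-phosphate coupling enzymes plus AmpLite Red readout. Compounds at 57.5 uM final, 10 min RT preincubation, 20 min RT reaction, fluorescence 525/598 nm.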
Tau ThT inhib: qHTS for Inhibitors of Tau Fibril Formation, Thioflavin T Binding. recombinant tau K18 P301L, heparin-induced fibrillization, ThT fluorescence. Potency, µM (titrated, usually from 57.4 µM), without a hit: top-dose activity, negative = inhibition, most hits filed as inhibitors. 2.1% of 270,000 active; further: potency means the concentration at half of the fitted maximal effect; nearly all actives have a fitted effect of over 55% in size
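ThT emission at 510 nm, taken 1 hr after adding 30 uM dye, quantifies aggregates formed when 20 uM heparin acts on human tau K18 P301L for 6 hr at 37 C.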
USP1-UAF1 inh: Inhibitors of USP1/UAF1: Primary Screen; Ubiquitin carboxyl-terminal hydrolase 1 (Homo sapiens), O94782; recombinant USP1/UAF1, Ub-Rhodamine cleavage fluorescence; Potency, µM (titrated, usually from 57.1 µM), without a hit: top-dose activity change, negative = inhibition, hits mostly inhibitors; 0.23% of 390,000 active; further: potency means the concentration at half of the fitted maximal effect; nearly all actives have a fitted effect of over 60% in size
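USP1/UAF1 complex at 1 nM was preincubated with compound for 15 min at room temperature, then Ub-Rho substrate (150nM final) was added. Fluorescence (480/540 nm) was read kinetically, 6 reads every 60 seconds.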
Tau fibril FP: qHTS for Inhibitors of Tau Fibril Formation, Fluorescence Polarization; Microtubule-associated protein tau (Homo sapiens), P10636; 0.39% of 280,000 active; K18 P301L tau heparin fibrillization, Alexa594 FP, 6 h; AID 1468, 2008; Potency, µM (highest dose often 57.7 µM), inactives show at the top dose activity, negative = inhibition, actives largely listed as inhibitors; further: potency means the concentration at half of the fitted maximal effect; nearly all actives have a fitted effect of over 55% in size
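Quantitative HTS format: compounds meet 15 uM recombinant K18 P301L tau and Alexa 594-tau tracer in 100 mM sodium acetate pH 7; 20 uM heparin triggers fibrillization at 37 C over 6 hr; FP gives the signal.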
Tau fluor counter: Counterscreen qHTS for Inhibitors of Tau Fibril Formation, Fluorescence Polarization; Potency, µM (doses to about 57.7 µM), for the others: at the top dose activity change, negative = decrease; tau K18 P301L Alexa594 fluorescence, heparin fibrillization; 0.93% of 280,000 active; further: potency means the concentration at half of the fitted maximal effect; nearly all actives have a fitted effect of over 55% in size
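Human tau K18 P301L (15 uM unlabeled, 0.24 uM Alexa 594-labeled) in 100 mM sodium acetate pH 7 with 20 uM heparin, 6 hr at 37 C. ThT 30 uM added, 1 hr ambient; Alexa 594 FP and total fluorescence read at 555/632 nm.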
Starred values were filed as active, the others as inactive; ? = inconclusive; / = not tested or not shown; [ ] = remark or other dose. In the library only some 2.3% were active in any assay of this set; here they are far more common. Unless noted, the call rests on the fitted dose curve; in most records, active means well fitted curve in the direction sought with a large enough effect; inconclusive means small, poorly fitted or top-dose-only effect, or another doubt; inactive means no such curve, though single readings can be large; an effect the other way counts as inactive or inconclusive. On the % scale 0 is the no-effect control and ±100 the full control effect.

SMILES | FBPA coupling cs | Tau ThT inhib | USP1-UAF1 inh | Tau fibril FP | Tau fluor counter
NS(=O)(=O)c1ccc(N=C2C(=O)Nc3ccccc32)cc1 | -4.4 | ? | -25.8% | ? | -13.6%
Cc1cc2ccccn2c1C(=S)NC(=O)c1ccccc1 | 1.1 | 15.8µM* | -24.0% | 1.6% | -19.1%
N#C/C(=C\c1cc(Br)c(O)c(Br)c1)c1nc2ccccc2c(=O)[nH]1 | / | ? | 28.2µM* | -2.7% | ?
O=C(COc1ccc(F)cc1)Nc1ccc(Cl)c(-c2nc3ccccc3[nH]2)c1 | / | -2.0% | 40.1% | 28.2µM* | ?
COc1ccc2c(c1)O[C@H](c1ccc3c(c1)OCO3)[C@@H](OC(=O)NS(=O)(=O)c1ccc(C)cc1)C2=O | 1.8 | -3.7% | / | 11.0% | 2.1%
O=[N+]([O-])c1ccc(N/N=C/c2cccc(O)c2O)c(S(=O)(=O)N2CCOCC2)c1 | -10.0 | ? | 1.3% | -0.2% | ?
CC(C)c1ccc(S(=O)(=O)c2nnn3c2nc(NCc2cccs2)c2sccc23)cc1 | / | ? | -23.6% | ? | -5.5%
Cn1c(/N=C/c2c(O)ccc3ccccc23)nc2ccccc21 | -79.0* | 11.6% | ? | 10.7% | 4.6%
Cc1cc(C)c(S(=O)(=O)Nc2cccc3cccnc23)c(C)c1 | -16.3 | / | / | / | /
Oc1ccc(/C=N/n2c3ccccc3c3ccccc32)cc1 | 4.3 | 35.5µM* | -18.3% | ? | 14.1µM*[quencher]
Oc1ccc(-c2csc(Nc3ncccn3)n2)cc1O | -9.7 | 11.2µM* | -6.5% | 18.0% | ?
CCN(CC(=O)NC1CCS(=O)(=O)C1)C(=O)c1cc(OC)c(OC)c(OC)c1 (centres undefined) | / | / | -25.7% | / | /
CCOC(=O)CC1=CC(C)(CC(=O)OCC)C(C#N)(C#N)C(N)=C1C#N (centres undefined) | -4.9 | 28.2µM* | 3.5% | ? | -25.8%
Cc1ccc(S(=O)(=O)Nc2ccc(-c3nc4cc(NS(=O)(=O)c5ccc(C)cc5)ccc4o3)cc2)cc1 | -8.8 | 7.3% | / | 15.8µM* | ?
NS(=O)(=O)c1ccc(CCNC(=O)c2ccc(OCC3CCCO3)cc2)cc1 (centres undefined) | 1.6 | / | -0.1% | / | /
FC(F)(F)c1cccc(NC(=S)NCC2COc3ccccc3O2)c1 (centres undefined) | -2.1 | -11.7% | -2.3% | 25.1µM* | ?
CCCCN(CC)C(=O)c1c[nH]c2ccc(S(=O)(=O)N(C)c3ccc(Cl)cc3)cc2c1=O | / | 0.6% | -18.5% | -4.1% | -17.2%
CCOP(=O)(OCC)C(NC(=O)c1cc([N+](=O)[O-])cc([N+](=O)[O-])c1)C(F)(F)F (centres undefined) | -0.3 | 25.1µM* | -17.8% | ? | ?
CC(C)n1cc(C(=O)c2ccccc2O)cc(C#N)c1=O | 4.3 | 0.4% | -2.2% | 3.4% | -1.7%
O=C(/C=C/NNC(=O)c1ccc(Cl)cc1)c1ccccc1 | 1.3 | 22.4µM* | -6.4% | -1.2% | -13.4%
CCN(CCC(=O)Nc1cc(OC)cc(OC)c1)Cc1ccccc1 | -39.8* | -2.7% | 3.9% | 6.0% | -3.8%
Cc1cccc(NC(=O)CSc2nnc(CNC(=O)c3ccco3)o2)c1 | / | / | -16.4% | / | /
COc1ccc(CNC(=O)C2Cc3cc(S(=O)(=O)N4CCCCCC4)ccc3N2C(C)=O)cc1 (centres undefined) | / | 9.3% | -22.4% | -4.7% | 1.2%
FC(F)(F)c1cccc(NCc2cn3cccnc3n2)c1 | -51.6* | -3.6% | -16.1% | 5.1% | -10.3%
Cc1ccc2c(c1)c1c3n2CCN(C(=O)C2CC2)C3CCC1 (centres undefined) | -36.4* | ? | -21.2% | 5.2% | ?
CCn1c(O)c(/C=C2\C=NN=C2c2ccccc2)sc1=S | 0.2 | / | -20.2% | ? | ?
CCOc1ccc(-c2[nH]ncc2Oc2ccccc2OC)c(O)c1 | -2.7 | ? | -6.8% | 1.3% | 14.1µM*[quencher]
Cn1c(SCC(=O)NC2CCCC2)nnc1C(F)(F)F | / | / | 6.0% | / | /
COc1ccc([N+](=O)[O-])c(OC)c1C(=O)NC(=O)Nc1nc(C)nc(C)n1 | / | / | -15.4% | / | /
Cc1cccc(-c2nc(SCC(=O)Nc3ccc4c(c3)OCO4)c(-c3ccccc3)[nH]2)c1 | / | ? | -10.6% | ? | 6.31µM*[quencher]

Assay outcomes from PubChem.
